Test results as given in PubChem BioAssay (NCI).
This is part of a sample that, as a whole, favours compounds with a hit. Of some 83,000 tested, about 20% had one in any assay.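 96-well plates, one dose, 48 hours. Percent growth reported; active if below 10.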 A number with no mark means an inactive call. The source made the active and inactive calls.

Experiments:
Assay in all cases: NCI-60 one-dose screen, 48 h (100 = growth as untreated, 0 = no growth, -100 = all killed)
Conditions in all cases: 10 µM
HCT-15 colon = tested on: HCT-15 colon
HT29 colon = tested on: HT29 colon
SNB-75 CNS = tested on: SNB-75 CNS
SNB-19 CNS = tested on: SNB-19 CNS
U251 CNS = tested on: U251 CNS
PC-3 prostate = tested on: PC-3 prostate
SK-MEL-5 melanoma = tested on: SK-MEL-5 melanoma
UACC-62 melanoma = tested on: UACC-62 melanoma
SK-MEL-28 melanoma = tested on: SK-MEL-28 melanoma
SK-MEL-2 melanoma = tested on: SK-MEL-2 melanoma
SN12C renal = tested on: SN12C renal
UO-31 renal = tested on: UO-31 renal
TK-10 renal = tested on: TK-10 renal
ACHN renal = tested on: ACHN renal
CAKI-1 renal = tested on: CAKI-1 renal
A498 renal = tested on: A498 renal
MOLT-4 leukemia = tested on: MOLT-4 leukemia
LOX IMVI melanoma = tested on: LOX IMVI melanoma
EKVX NSCLC = tested on: EKVX NSCLC
CCRF-CEM leukemia = tested on: CCRF-CEM leukemia

| SMILES | growth (HCT-15 colon) | growth (HT29 colon) | growth (SNB-75 CNS) | growth (SNB-19 CNS) | growth (U251 CNS) | growth (PC-3 prostate) | growth (SK-MEL-5 melanoma) | growth (UACC-62 melanoma) | growth (SK-MEL-28 melanoma) | growth (SK-MEL-2 melanoma) | growth (SN12C renal) | growth (UO-31 renal) | growth (TK-10 renal) | growth (ACHN renal) | growth (CAKI-1 renal) | growth (A498 renal) | growth (MOLT-4 leukemia) | growth (LOX IMVI melanoma) | growth (EKVX NSCLC) | growth (CCRF-CEM leukemia) |
| --- | --- | --- | --- | --- | --- | --- | --- | --- | --- | --- | --- | --- | --- | --- | --- | --- | --- | --- | --- | --- |
| CCCCC1(O)CCCCC1 | 110% | 98.5% | 105% | 106% | 99.1% | 103% | 105% | 102% | 106% | 112% | 103% | 99.1% | 94.3% | 101% | 96.1% | 115% | 93.5% | – | – | – |
| Nc1nc(-c2ccc(Cl)cc2)cc(-c2cc3ccccc3oc2=O)n1 | 102% | 93.5% | 68.4% | 94% | 99.4% | 97.8% | 91.2% | 92.5% | 110% | – | 98.5% | – | 95.7% | 92.5% | 84.1% | 99.5% | 93.8% | 92.8% | 86.2% | 103% |
| O=C(O)c1cc([N+](=O)[O-])ccc1Oc1ccccc1 | 95.4% | 90.8% | 98.1% | 98.4% | 95.9% | 89.2% | 84.6% | 103% | – | 103% | 95.3% | 83.5% | 88.5% | 101% | – | 102% | – | 93.1% | 97.9% | 101% |
| COc1cc(-c2nn(-c3cccc(NC(=O)CN4CCOCC4)c3)cc2-c2cccnc2)ccc1Cl | 66.7% | 65.2% | 65.5% | 88% | 92.7% | 58% | 48.2% | 61.4% | 84.3% | – | – | 68.6% | 125% | 87.6% | – | 93.3% | 74.3% | 63.3% | 95.8% | 70.9% |
| O=C(NCCNC(=O)c1ccc(F)cc1)Nc1ccc(-n2cc(-c3ccncc3)c(-c3ccc(Cl)c(O)c3)n2)cc1 | 19.5% | -45.3% (active) | 18.7% | 22.7% | -19.9% (active) | -5.9% (active) | -84.9% (active) | 7.05% (active) | – | -11.4% (active) | 31.5% | 16.9% | 12.3% | 9.32% (active) | – | -24.2% (active) | 8.22% (active) | -3.97% (active) | 11.8% | 7.35% (active) |
| CCCc1nc(C(C)(C)O)c(C(=O)O)n1Cc1ccc(-c2ccccc2-c2nn[nH]n2)cc1 | 101% | 93.6% | 66.9% | 102% | 103% | 95.9% | 110% | 94.5% | 108% | – | – | 84.6% | 96.8% | 93.5% | 92.6% | 80.2% | 107% | 94.7% | 106% | 95.8% |
| O=C1c2ccccc2C(=O)c2c1ccc1c(=O)n(-c3ccccc3C(F)(F)F)nnc21 | 3.36% (active) | 31.5% | 34.6% | 18.2% | 17.7% | 12.9% | -94.3% (active) | -34.8% (active) | – | – | 5.97% (active) | 22.6% | 54.8% | 23.6% | 24.3% | 82% | 7.06% (active) | -5.7% (active) | 36.3% | 15% |
| O=C1c2c(c(=O)[nH]c3ccccc23)CCN1Cc1ccccc1 | 96.6% | 99.3% | 79.8% | 99.6% | 103% | 84.9% | 108% | 97.1% | 107% | 127% | 97.4% | – | 119% | 91.8% | – | 110% | – | – | 92.4% | 100% |
| COc1ccc(-c2cc(-c3ccccc3)nc(SCCCCCCC(=O)NO)n2)cc1 | 44.3% | 27% | 24.8% | 60.6% | 51.5% | 58.8% | 13.1% | 24.8% | 67.9% | – | – | 34.3% | 45.9% | 45.4% | 39.6% | 48.7% | 14.4% | 13.1% | 74.2% | – |
